Screening data from PubChem.
The full list was thinned out, with hits kept by preference.
Pf Dd2 inh = qHTS Primary assay for Inhibitors of Plasmodium falciparum Dd2 growth in vitro. P. falciparum Dd2 growth, SYBR Green, 72 h. Potency, µM (doses to about 28.9 µM), inactives show top-dose activity, negative = inhibition, hits mostly inhibitors. hit rate 4.3% among 120,000; active means well fitted inhibition curve with a large enough effect;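 further: plate controls were DMSO vehicle for no effect and reference drug for full effect; nearly all actives have a fitted effect of over 65% in size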
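Infected erythrocytes (Dd2, 0.3% parasitemia, 2.5% hematocrit final) are added to compound in RPMI-1640/Albumax II medium, grown 72 h at 37C in low oxygen, then lysed with saponin/Triton-X containing SYBR Green and read by fluorescence.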
The depositor's hits bear a star; i = inactive; [ ] = dose if it differs, or a comment. Potency means the concentration at half of the fitted maximal effect.

SMILES	Pf Dd2 inh
COc1ccc(-c2csc(=Nc3ccccc3)n2CCO)cc1F	i
CCc1noc(-c2cccn3c(CNC(=O)COc4cccc(C)c4)nnc23)n1	-17%
O=C(c1nc(-c2cccnc2)c2ccccn12)N1CCN(c2ncccn2)CC1	-2%
NCc1ccccc1-c1ccc(O)cc1	5%[44.1 µM]
CCOC(=O)c1c(C)oc2nc(C)nc(N3CCN(c4cc(Cl)ccc4C)CC3)c12	8.9µM*
Cc1ccc(-c2onc(C)c2C)cc1S(=O)(=O)N1CCCCC1	41%
CN1CCN(C(=O)c2cc(=O)[nH]o2)CC12CCC(=O)N(CCO)CC2 (stereo not given)	3%
Cc1cccc(OCc2nnc(-c3ccccc3)o2)c1	-20%
O=C1[C@@H]2C[C@@H](CN2Cc2ccc(C(F)(F)F)cc2)Oc2ccccc2N1Cc1cccnc1	i
CC(C)CC(=O)N1CCC2(CC1)NCCc1c2[nH]c2ccccc12	-15%
O=C(C[C@@H]1CCNC[C@@H]1Cc1cc(CSc2ccccc2)on1)NCCN1CCOCC1	-20%
FC1CCN(Cc2cn(Cc3ccccc3)nc2-c2cc3ccccc3o2)CC1	7.9µM*
CC(C)CC(=O)Nc1ccc2nc(SCC(=O)N3CCCC3)sc2c1	-3%
Cc1ccc(NC(=O)C2CCCN(c3ncnc4c3nc3n4CCCCC3)C2)cc1F (stereo not given)	23%
NC(=O)CNC(=O)C1=C[C@@H](NC(=O)Nc2cccc(F)c2)[C@@H](O)[C@H](O)C1	1%[44.1 µM]
NCc1cccc(-c2ccc(O)cc2)c1	-20%[44.1 µM]
O=C(O)Cn1nc(-c2ccncc2)nc1C1CCOC1 (stereo not given)	-4%
COc1ccc(NC(=O)CSc2nc(-c3ccccc3)cc(-c3cc(OC)c(OC)c(OC)c3)c2C#N)c(OC)c1	6.3µM*
O=C(Nc1ccc2c(N3CCCC3)ncnc2c1)c1cccc(Br)c1	0.89µM*
Cn1cc(-c2ccc(F)c(Cl)c2)c2nc(CO)cn2c1=O	-1%[44.1 µM]
CC(C)(C)NS(=O)(=O)c1ccccc1-c1cnc2c(C(N)=O)cnn2c1	23%
O=C1C(c2ccc(F)cc2)N(Cc2ccccc2Cl)C(=O)CN1C1CCCCC1 (stereo not given)	-14%
COc1ccc(N(Cc2cccs2)C(=O)c2ccco2)cc1	10µM*
Cc1cc2nc3n(c(=O)c2n1CC(=O)Nc1cccc(C(C)C)c1)CCCC3	i
CC(C)NC(=O)N1CCC(c2noc(-c3cnccn3)n2)C1 (stereo not given)	88%[5.79 µM]
SMILES	Pf Dd2 inh
CC(C)N1CCN(C(=O)c2cc3c(n2C)CCN(Cc2ccc(F)cc2)C3)CC1	i
COC(=O)c1cc2n(n1)CCN(C(=O)Cc1[nH]nc3ccccc13)C2	-16%
O=C(c1cccnn1)N1CCC2(CC1)CC(c1ccccc1)CN(C1CC1)C2 (stereo not given)	-9%
COCc1nc(C2CCCN(C(=O)c3ccccc3OC)C2)no1 (stereo not given)	26%
CN1CCc2c([nH]c3ccccc23)C12CCN(S(=O)(=O)c1cccnc1)CC2	4.5µM*
CC(=O)NCC(c1ccc2c(c1)OCO2)N1CCN(c2ccccc2)CC1 (stereo not given)	-2%
O=C(c1ccccc1)N1Cc2[nH]cnc2C[C@H]1c1nc(-c2ccncc2)no1	11µM*
O=C(CN1C(=O)NC2(CCS(=O)(=O)CC2)C1=O)Nc1ccccc1	19%
CCCNC(=O)[C@@H]1CCCN1[C@@H](C(=O)NC)c1ccccc1	2%[44.1 µM]
Cn1nc(C2CCN(C(=O)c3ccsc3)CC2)c2c1CCOC2	41%[5.79 µM]
CC(=O)N[C@H](C)c1c(-c2ccc(F)cc2)noc1C(=O)O	-12%[44.1 µM]
O=C(NC[C@H]1O[C@H](Cc2cc(-c3ccccc3)on2)CC[C@@H]1O)N1CCOCC1	3%[44.1 µM]
Cc1cccc(-n2cc(CN3CCCC(C)(O)C3)c(-c3cccc(F)c3)n2)c1 (stereo not given)	8.9µM*
CCOC(=O)C[C@@H]1C[C@@H](C(C)C)[C@H](CNC(=O)NC(C)C)C=C1C	i
COc1ccc(-c2nc(CSc3nncn4c3cc3occc34)c(C)o2)cc1	10µM*
Cc1ccc(NC(=O)c2cc(S(=O)(=O)N3CCCc4ccccc43)ccc2F)cc1F	-23%
O=C(NCCN1CCOCC1)C1CCCN(C2CCN(Cc3ccncc3)CC2)C1 (stereo not given)	-15%
O=C(NC1CCCC1)c1ccc2c(c1)N(S(=O)(=O)c1ccccc1)CC2	i
CS(=O)(=O)CC(O)c1cc2n(n1)CCN(c1cncc(C(N)=O)n1)C2 (stereo not given)	-6%
CCCCC(=O)Nc1c(C(=O)N2CCN(c3ccccc3F)CC2)oc2ccccc12	11µM*
O=C1NC2(CCN(C(=O)c3cccnc3)C2)N=C1c1ccncc1 (stereo not given)	3%[44.1 µM]
O=C(NCC1CCOCC1)C1c2ccccc2C(=O)N(Cc2ccccc2)C12CCCC2 (stereo not given)	-23%
Cc1cc(C(=O)Nc2ccc([C@H]3OCC(=O)N[C@@H]3CO)cc2)nn1C	i
CCOc1cccc(CN2CCc3nc(N4CCN(C)CC4)[nH]c(=O)c3CC2)c1	26%[5.79 µM]
COc1ccc(NC(=O)c2nnn(Cc3ccccc3C)c2N)c(OC)c1	1.1µM*
SMILES	Pf Dd2 inh
COCC(=O)N[C@@H]1C=C[C@@H](c2c(C)nn(-c3ccc(C(C)(C)C)cc3)c2C)C1	-14%[44.1 µM]
COC(=O)c1ccccc1NC(=O)O[C@@H]1CO[C@H]2[C@@H]1OC[C@@H]2Nc1nccc(-c2ccc(N(C)C)cc2)n1	5µM*
CCCNC(=O)N(C1CCOCC1)C1CCN(C(=O)c2ccc(C)s2)CC1	9%
Cc1cc(CN(C)C(C)c2cccs2)no1 (stereo not given)	4%[44.1 µM]
Cc1nn(-c2ccc(C(C)C)cc2)c(C)c1[C@@H]1C=C[C@@H](NC(=O)Nc2ccc(Cl)cc2)C1	-3%
O=C(NCc1nnc2n1C(C(=O)O)CC2)C1CCCC1 (stereo not given)	16%[44.1 µM]
OC1CCOC2(CCN(Cc3ccc(Br)o3)CC2)C1 (stereo not given)	2%
O=C(O)C1CCc2nnc(C3CCCN([S+](=O)([O-])c4cc(C(F)(F)F)cc(C(F)(F)F)c4)C3)n21 (stereo not given)	17%
Cc1nc2c(c(-c3ccc(O)cc3)n1)CN(Cc1cccc3ccccc13)CCC2	13µM*
Cc1ccsc1C(=O)N1CCC2(CC1)NC(=O)N(c1cccc(F)c1)N2	-6%
NC(=O)C1CCN(c2cc(-c3noc([C@@H]4CCCN4Cc4ccccc4F)n3)ccn2)CC1	i
COc1ccc(C(CNC(=O)c2oc3cc(C)c(Cl)cc3c2C)N2CCCCC2)cc1 (stereo not given)	1%
CN1CCN(c2nc3c(c(=O)[nH]2)CCN(Cc2ccc(F)cc2F)CC3)CC1	35%[5.79 µM]
CCNC(=O)N[C@@H]1C=C[C@@H](c2c(C)nn(-c3ccc(C(C)(C)C)cc3)c2C)C1	-5%[44.1 µM]
COCCN1CCCC2(CCN(Cc3cc(-c4ccccc4)no3)C2)C1=O (stereo not given)	-11%
O=c1[nH]c(N2CCOCC2)nc2c1CCN(Cc1cccnc1)CC2	46%[5.79 µM]
CCN(CC)c1ccc(NC(=O)Cn2c(C)c3cnn(-c4ccccc4)c(=O)c3c2C)c(C)c1	10%
COc1ccc(C(=O)N2CCC3(CC2)N(C)C(=O)CS3(=O)=O)cn1	5%
CCc1nc(-c2c3n(c(=O)n(Cc4cc(=O)n5ccccc5n4)c2=O)CCCC3)no1	-16%
CCS(=O)(=O)N[C@@H]1CN(C2CCOCC2)C[C@H]1CN(C)C	29%
CCN(Cc1c(O)cccc1OC)CC1CCN(CCc2ccccc2C)CC1	16µM*
CN1Cc2ccccc2-n2ccnc2C12CCN(C(=O)C1CCCCC1)CC2	i[5.79 µM]
COc1ccc(-c2nn3c(-c4ccccc4C)nnc3c3ccccc23)cc1	11µM*
